Measurements reported in PubChem BioAssay (NCATS).
Calls of active or inactive are those of the source. The call rests on the fitted dose curve.

Details: Ebola virus entry cell assay, ratio channel

| Structure (SMILES) | outcome | AC50 |
| --- | --- | --- |
| Cc1ccc(S(=O)(=O)NC(=O)NN2CC3CCCC3C2)cc1 (stereo unspecified) | inactive |  |
| COC(=O)[C@H]1[C@H]2C[C@@H]3c4[nH]c5cc(OC)ccc5c4CCN3C[C@H]2C[C@@H](OC(=O)c2cc(OC)c(OC)c(OC)c2)[C@@H]1OC | inactive |  |
| O=c1[nH]cc(F)c(=O)[nH]1 | inactive |  |
| CCCN[C@H]1CCc2nc(N)sc2C1 | inactive |  |
| CO[C@@]12[C@H](COC(N)=O)C3=C(C(=O)C(C)=C(N)C3=O)N1C[C@@H]1N[C@@H]12 | inactive |  |
| Cc1cnc(C(=O)NCCc2ccc(S(=O)(=O)NC(=O)NC3CCCCC3)cc2)cn1 | inactive |  |
| Cn1c(=O)c2c(ncn2CC(O)CO)n(C)c1=O (stereo unspecified) | inactive |  |
| COc1cc2nc(N3CCN(C(=O)C4COc5ccccc5O4)CC3)nc(N)c2cc1OC (stereo unspecified) | inactive |  |
| CC(=O)[C@]1(O)Cc2c(O)c3c(c(O)c2[C@@H](O[C@H]2C[C@H](N)[C@H](O)[C@H](C)O2)C1)C(=O)c1ccccc1C3=O | inactive |  |
| NC[C@H](O)c1ccc(O)c(O)c1 | inactive |  |
| CN(C)CCCN1c2ccccc2CCc2ccc(Cl)cc21 |  | 6.31 µM (active) |
| CN(CCOc1ccc(NS(C)(=O)=O)cc1)CCc1ccc(NS(C)(=O)=O)cc1 | inactive |  |
| Cc1cn([C@H]2C[C@H](N=[N+]=[N-])[C@@H](CO)O2)c(=O)[nH]c1=O | inactive |  |
| CN1CCN(C(c2ccccc2)c2ccccc2)CC1 | inactive |  |
| CCc1nn(CCCN2CCN(c3cccc(Cl)c3)CC2)c(=O)n1CCOc1ccccc1 |  | 22.4 µM (active) |
| Cc1c(OCC(F)(F)F)ccnc1CS(=O)c1nc2ccccc2[nH]1 (stereo unspecified) | inactive |  |
